Data as given in PubChem BioAssay (Tox21).
Records with an inconclusive call do not appear. Activity calls are given as the source filed them. Unless noted, calls follow the shape of the full dose curve.

Experiments:
[1] = biological target: Acetylcholinesterase (Homo sapiens) (UniProt P22303); assay: Acetylcholinesterase (AChE) small molecule antagonists: colormetric cell-based qHTS assay (AID 1347395); also: nearly all actives have a fitted effect of over 30% in size; also: potency is read from the fitted curve at half-maximal effect
Procedure, shortened: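 AChE inhibition read colorimetrically via DTNB–thiocholine in SH-SY5Y cells. Compound 30 min, substrate 90 min, both 37 C.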

[2] = biological target: Acetylcholinesterase (Homo sapiens) (UniProt P22303); assay: Acetylcholinesterase (AChE) small molecule antagonists: enzyme-based qHTS assay (AID 1347397); conditions: Potency: AChE enzyme activity inhibition; outcome: AChE enzyme activity inhibition; also: nearly all actives have a fitted effect of over 55% in size
Procedure, shortened: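 Recombinant human AChE, dispensed at 50 mU/mL, was preincubated with Tox21 10K compounds or DMSO vehicle for 30 min at room temperature. DTNB plus acetylthiocholine was then added, and thiocholine was measured colorimetrically after a further 10 min.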

[3] = biological target: Acetylcholinesterase (Homo sapiens) (UniProt P22303); assay: Acetylcholinesterase (AChE) small molecule antagonists: fluorescence cell-based qHTS assay (AID 1347398); conditions: Potency: AChE activity; outcome: AChE activity; also: nearly all actives have a fitted effect of over 50% in size; also: potency is read from the fitted curve at half-maximal effect
Procedure, shortened: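 Human SH-SY5Y cells were plated overnight at 37 C, exposed to compound for 30 min at 37 C, 5% CO2, then given acetylthiocholine plus Thiolite Green for 40 min at room temperature; thiocholine fluorescence (Ex/Em 490/520 nm) reports endogenous AChE activity.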

[4] = biological target: Acetylcholinesterase (Homo sapiens) (UniProt P22303); assay: Acetylcholinesterase (AChE) small molecule antagonists: enzyme-based qHTS assay with human liver microsomes (AID 1347399); conditions: Potency: qHTS inhibition; outcome: qHTS inhibition; also: nearly all actives have a fitted effect of over 60% in size
Procedure, shortened: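 Recombinant human AChE (50 mU/mL in the enzyme mix) and human liver microsomes (0.25 mg/mL final) were preincubated with compound and NADPH (0.25 mg/mL final) for 30 min at 37 C. Acetylthiocholine/DTNB was then added; thiocholine was read colorimetrically after 10 min at room temperature.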

[5] = qHTS assay for small molecule agonists of the p53 signaling pathway (AID 651631); also: nearly all actives have a fitted effect of over 15% in size; also: potency is read from the fitted curve at half-maximal effect
Procedure, shortened: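 We treat p53RE-bla HCT-116 cells with compounds for 16 h at 37 °C, add LiveBLAzer B/G FRET substrate for 2 h at room temperature, and measure fluorescence intensity.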

[6] = biological target: Aromatase (Homo sapiens) (UniProt P11511); assay: qHTS assay to identify aromatase inhibitors (AID 743083; active = well fitted curve in the direction sought with a large enough effect in the repeat runs; an effect the other way counts as inactive or inconclusive; also: nearly all actives have a fitted effect of over 55% in size; also: potency is read from the fitted curve at half-maximal effect; as to activity, negative = inhibition: series mostly up to about 70 µM)
[7] = biological target: Aryl hydrocarbon receptor (Homo sapiens) (UniProt P35869); assay: qHTS assay to identify small molecule that activate the aryl hydrocarbon receptor (AhR) signaling pathway (AID 743085; active = well fitted curve in the direction sought with a large enough effect in the repeat runs; an effect the other way counts as inactive or inconclusive;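 also: HG2L7.5c1 human HepG2 liver cells with stably integrated DRE-driven firefly reporter; series mostly up to about 70 µM; nearly all actives have a fitted effect of over 15% in size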)
Procedure, shortened: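 AhR agonist activity is inferred from enhanced light output of a DRE-controlled firefly luciferase reporter in HepG2 cells, measured with ONE-Glo following 24 h treatment at 37C.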

[8] = qHTS assay for small molecule activators of the heat shock response signaling pathway (AID 743210; active = well fitted activation curve with a large enough effect in the signal ratio in the repeat runs, with a control signal flat, not every such curve was filed as active; the % refers to the signal ratio; also: series mostly up to about 63 µM)
Text: U.S. Tox21 Program National Center for Advancing Translational Sciences [NCATS] NIH Chemical Genomics Center [NCGC] U.S. Environmental Protection Agency [EPA] National Institutes of Environmental Health Sciences [NIEHS] National Toxicology Program [NTP] U.S. Food and Drug Administration [FDA] Tox21 Assay Overview: Various chemicals, environmental and physiological stress conditions may lead to the activation of heat shock response/ unfolded protein response (HSR/UPR). There are three heat shock transcription factors (HSFs) (HSF-1, -2, and -4) mediating transcriptional regulation of the human HSR. To identify the compounds that activate HSR signaling, HSE-bla HeLa cell line (Invitrogen, Carlsbad, CA, USA) containing a beta-lactamase reporter gene under the control of the heat shock response elements was used to screen the Tox21 10K compound library.
Tox21 Assay Protocol Summary: The CellSensor HSE-bla HeLa cells (Invitrogen, Carlsbad, CA, USA) were dispensed at 1500 cells/6uL/well into 1536-well black wall/clear bottom plates using a Multidrop combi (Thermo Fisher Scientific, Waltham, MA) dispenser. […] After 1 uL of LiveBLAzerTM B/G FRET substrate was added using a Flying Reagent Dispenser (Beckman Coulter, Indianapolis, IN, USA), the plates were incubated at room temperature for 2.5 h, and fluorescence intensity was measured by an Envision plate reader (PerkinElmer, Shelton, CT).

[9] = biological target: Glucocorticoid receptor (Homo sapiens) (UniProt P04150); assay: qHTS assay to identify small molecule antagonists of the glucocorticoid receptor (GR) signaling pathway (AID 720692; active = well fitted inhibition curve with a large enough effect in the signal ratio in the repeat runs, not every such curve was filed as active; the % refers to the signal ratio)
Procedure, shortened: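 HeLa GR-bla cells; cmpd + dex 5 nM final, 18 h 37 C; LiveBLAzer B/G FRET substrate 2 h RT; fluorescence intensity read. Antagonist mode, qHTS.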
% is scaled to controls: 0 for no effect and ±100 for the full control effect.

Aromatase (Homo sapiens), sequence (P11511 whole entry, looked up): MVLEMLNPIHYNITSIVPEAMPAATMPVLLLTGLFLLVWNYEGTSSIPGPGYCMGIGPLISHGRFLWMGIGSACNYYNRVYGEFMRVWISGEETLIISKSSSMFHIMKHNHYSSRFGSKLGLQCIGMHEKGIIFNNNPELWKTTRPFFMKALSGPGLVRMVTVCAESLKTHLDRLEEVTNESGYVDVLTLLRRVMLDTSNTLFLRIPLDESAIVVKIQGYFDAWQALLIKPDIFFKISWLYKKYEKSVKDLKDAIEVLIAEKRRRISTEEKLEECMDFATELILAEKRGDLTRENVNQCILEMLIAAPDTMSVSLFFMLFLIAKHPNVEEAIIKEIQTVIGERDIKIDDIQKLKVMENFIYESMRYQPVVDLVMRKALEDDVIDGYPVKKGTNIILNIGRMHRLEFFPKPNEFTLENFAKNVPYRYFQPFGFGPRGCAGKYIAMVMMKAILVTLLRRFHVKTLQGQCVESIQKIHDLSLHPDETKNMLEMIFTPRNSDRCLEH
Aryl hydrocarbon receptor (Homo sapiens), sequence (P35869 whole entry, looked up): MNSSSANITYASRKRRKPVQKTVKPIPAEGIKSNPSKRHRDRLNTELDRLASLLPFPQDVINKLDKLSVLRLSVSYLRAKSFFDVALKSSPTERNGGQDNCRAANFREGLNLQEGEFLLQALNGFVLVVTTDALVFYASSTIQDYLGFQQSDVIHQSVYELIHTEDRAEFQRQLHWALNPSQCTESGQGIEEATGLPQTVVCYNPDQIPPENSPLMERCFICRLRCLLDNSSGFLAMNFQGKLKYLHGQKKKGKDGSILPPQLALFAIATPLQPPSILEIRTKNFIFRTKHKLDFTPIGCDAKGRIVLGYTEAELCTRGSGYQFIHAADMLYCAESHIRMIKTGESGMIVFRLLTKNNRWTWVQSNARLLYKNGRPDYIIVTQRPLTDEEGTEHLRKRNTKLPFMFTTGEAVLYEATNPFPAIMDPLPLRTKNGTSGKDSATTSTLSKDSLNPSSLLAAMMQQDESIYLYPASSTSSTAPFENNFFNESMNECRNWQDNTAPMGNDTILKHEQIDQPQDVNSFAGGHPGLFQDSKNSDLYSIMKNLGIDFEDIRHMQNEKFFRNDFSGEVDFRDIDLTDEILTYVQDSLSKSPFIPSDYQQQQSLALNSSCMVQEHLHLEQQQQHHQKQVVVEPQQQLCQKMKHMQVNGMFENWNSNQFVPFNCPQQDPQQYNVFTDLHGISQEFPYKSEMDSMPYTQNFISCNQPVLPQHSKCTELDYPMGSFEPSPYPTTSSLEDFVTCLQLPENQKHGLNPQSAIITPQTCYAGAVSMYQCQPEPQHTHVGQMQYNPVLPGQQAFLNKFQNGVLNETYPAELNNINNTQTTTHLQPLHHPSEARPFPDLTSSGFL
Acetylcholinesterase (Homo sapiens), sequence (P22303 whole entry, looked up): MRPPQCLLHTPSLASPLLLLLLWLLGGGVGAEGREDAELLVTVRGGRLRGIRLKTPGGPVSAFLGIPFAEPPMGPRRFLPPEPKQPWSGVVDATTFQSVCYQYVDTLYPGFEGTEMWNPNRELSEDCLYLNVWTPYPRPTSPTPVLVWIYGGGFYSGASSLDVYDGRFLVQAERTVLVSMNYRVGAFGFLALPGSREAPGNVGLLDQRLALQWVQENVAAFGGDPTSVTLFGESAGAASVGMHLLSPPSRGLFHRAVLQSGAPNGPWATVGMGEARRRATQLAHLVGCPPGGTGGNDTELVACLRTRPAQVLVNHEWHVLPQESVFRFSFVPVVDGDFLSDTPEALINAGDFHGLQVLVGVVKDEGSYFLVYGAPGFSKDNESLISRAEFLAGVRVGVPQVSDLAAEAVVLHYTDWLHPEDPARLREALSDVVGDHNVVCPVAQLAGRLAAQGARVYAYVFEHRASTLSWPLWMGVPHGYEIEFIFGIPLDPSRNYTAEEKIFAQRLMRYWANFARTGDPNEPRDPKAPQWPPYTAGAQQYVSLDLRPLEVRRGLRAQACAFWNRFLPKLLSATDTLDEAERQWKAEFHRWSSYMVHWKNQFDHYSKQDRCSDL
Glucocorticoid receptor (Homo sapiens), sequence (P04150 whole entry, looked up): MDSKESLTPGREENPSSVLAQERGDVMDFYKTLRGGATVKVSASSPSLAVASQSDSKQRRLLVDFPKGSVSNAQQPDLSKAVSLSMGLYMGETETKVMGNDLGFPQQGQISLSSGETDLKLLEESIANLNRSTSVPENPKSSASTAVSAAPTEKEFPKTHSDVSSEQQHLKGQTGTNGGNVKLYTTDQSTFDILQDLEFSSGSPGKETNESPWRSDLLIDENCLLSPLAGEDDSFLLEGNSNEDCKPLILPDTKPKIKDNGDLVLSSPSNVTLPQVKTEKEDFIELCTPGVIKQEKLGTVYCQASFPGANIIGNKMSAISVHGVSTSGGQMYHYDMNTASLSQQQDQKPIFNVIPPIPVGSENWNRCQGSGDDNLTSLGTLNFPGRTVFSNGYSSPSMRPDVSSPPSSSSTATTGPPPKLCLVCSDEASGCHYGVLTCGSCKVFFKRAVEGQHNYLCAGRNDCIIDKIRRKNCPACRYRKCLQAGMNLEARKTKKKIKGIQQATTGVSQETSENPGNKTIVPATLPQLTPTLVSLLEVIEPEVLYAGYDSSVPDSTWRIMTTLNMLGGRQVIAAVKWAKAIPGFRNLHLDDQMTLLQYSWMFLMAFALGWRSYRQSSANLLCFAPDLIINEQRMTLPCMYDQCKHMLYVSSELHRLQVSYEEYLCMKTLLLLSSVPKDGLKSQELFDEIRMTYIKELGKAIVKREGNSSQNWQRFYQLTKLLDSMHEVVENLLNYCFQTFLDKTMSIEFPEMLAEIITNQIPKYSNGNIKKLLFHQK

O=C1CCCc2c1cc1ccc3cccc4ccc2c1c34
inactive: Potency [1] | Potency [2] | Potency [3] | Potency [4]

Cc1ccc(N)cc1[N+](=O)[O-]
inactive: Potency [5] | Potency [6] | Potency [1] | Potency [2] | Potency [3] | Potency [4]

O=C(Oc1ccccc1)c1ccccc1C(=O)Oc1ccccc1
inactive: Potency [6] | Potency [1] | Potency [2] | Potency [3] | Potency [4]

CCN(CC)c1ccc2c(c1)Oc1cc(N(CC)CC)ccc1C21OC(=O)c2ccccc21
inactive: Potency [1] | Potency [2] | Potency [4]

O=C1CC2(CCCC2)CC(=O)N1
inactive: Potency [1] | Potency [2] | Potency [3] | Potency [4]

CC1=C2[C@H](/C=C(\C)C(=O)O)CC[C@@H](C)[C@H]2CC1
inactive: Potency [1] | Potency [2] | Potency [3] | Potency [4]

O=C1CCCCCCCCCCC(=O)OCCO1
inactive: Potency [1] | Potency [2] | Potency [3] | Potency [4]

CCCC=O
inactive: Potency [1] | Potency [2] | Potency [3] | Potency [4]

Cc1cncc(C)c1
inactive: Potency [1] | Potency [2] | Potency [3] | Potency [4]

Cc1cc(C(C#N)c2ccc(Cl)cc2)c(Cl)cc1NC(=O)c1cc(I)cc(I)c1O (configuration not stated)
inactive: outcome [7] | Potency [1] | Potency [2] | Potency [3] | Potency [4]

CC(C)(c1cc(Br)c(OCCO)c(Br)c1)c1cc(Br)c(OCCO)c(Br)c1
active: Potency [5] 42.3 µM | Potency [6] 42.3 µM
inactive: outcome [7] | Potency [1] | Potency [2] | Potency [3] | Potency [4]

Cc1cc(C)c(N)cc1C
inactive: Potency [6] | outcome [7] | Potency [1] | Potency [2] | Potency [3] | Potency [4]

CC(=O)CC(C)C
inactive: Potency [5] | Potency [6] | outcome [7] | outcome [8] | Potency [1] | Potency [2] | Potency [3] | Potency [4]

O=C1OC(OC(=O)c2cccnc2Nc2cccc(C(F)(F)F)c2)c2ccccc21 (configuration not stated)
inactive: Potency [1] | Potency [2] | Potency [3] | Potency [4]

c1ccc(-c2ccc(-c3ccccc3)cc2)cc1
inactive: Potency [6] | activity, negative = inhibition [1] -0.11% [at 23.6 µM] | activity change, negative = inhibition [2] 0% [at 23.6 µM] | activity change, negative = inhibition [3] 6.58% [at 23.8 µM] | activity change, negative = inhibition [4] 0.417% [at 23.6 µM]

CCC(C)C(=O)OCCc1ccccc1 (configuration not stated)
inactive: Potency [1] | Potency [2] | Potency [4]

CN(C)CCN(Cc1ccccc1)c1ccccn1
inactive: Potency [1] | Potency [2] | Potency [4]

Cc1cc2c(cc1CC(=O)c1sccc1S(=O)(=O)Nc1onc(C)c1Cl)OCO2
inactive: Potency [1] | Potency [2] | Potency [3] | Potency [4]

CC/C=C\CCOC(=O)C(C)C
inactive: Potency [1] | Potency [2] | Potency [3] | Potency [4]

C#CC(O)C(CC)CCCC (configuration not stated)
inactive: Potency [1] | Potency [2] | Potency [3] | Potency [4]

O=C(O)COCC(=O)O
inactive: Potency [1] | Potency [2] | Potency [3] | Potency [4]

C=CCOCC(O)CO (configuration not stated)
inactive: Potency [1] | Potency [2] | Potency [3] | Potency [4]

CCCCCCOC(=O)C(C)CC (configuration not stated)
inactive: Potency [1] | Potency [2] | Potency [3] | Potency [4]

C1=C\CC/C=C\CC/C=C\CC/1
inactive: Potency [5] | Potency [9] | Potency [1] | Potency [2] | Potency [3] | Potency [4]

O=c1[nH]c(=O)n([C@H]2O[C@H](CO)[C@@H](O)[C@@H]2O)cc1/C=C\Br
inactive: Potency [1] | Potency [2] | Potency [4]

O=C(c1ccccc1)C1CCCCC1
inactive: Potency [1] | Potency [2] | Potency [3] | Potency [4]

Nc1cc(C(F)(F)F)ccc1S
inactive: Potency [1] | Potency [2] | Potency [4]

COc1ccc(Cl)cc1C
inactive: Potency [1] | Potency [2] | Potency [3] | Potency [4]

CCCC(C)C=O (configuration not stated)
inactive: Potency [1] | Potency [2] | Potency [3] | Potency [4]

O=C(CCOCCOCCOCCOCCC(=O)Nc1c(I)cc(I)c(C(=O)O)c1I)Nc1c(I)cc(I)c(C(=O)O)c1I
inactive: Potency [1] | Potency [2] | Potency [3] | Potency [4]

CCCCCCCCCCCCSC
inactive: Potency [1] | Potency [2] | Potency [3] | Potency [4]

CS(=O)(=O)c1ccc(-c2cn3ccccc3n2)cc1
inactive: Potency [1] | Potency [2] | Potency [4]

CC[C@H]1CC[C@H](NCc2cc3c(cc2OC)[C@H]2C[C@H]2C(=O)N3C)[C@H](c2ccccc2)N1
inactive: Potency [2] | Potency [4]
active: Potency [1] 31.7 µM | Potency [3] 35.6 µM

Cc1ccc(C)c(N)c1
inactive: Potency [5] | Potency [1] | Potency [2] | Potency [3] | Potency [4]

Cc1ccccc1C
inactive: Potency [5] | Potency [9] | Potency [1] | Potency [2] | Potency [3] | Potency [4]

COc1cc2nc(Cl)nc(N)c2cc1OC
inactive: Potency [1] | Potency [2] | Potency [3] | Potency [4]
